Results from article PMC7862700, “An all-to-all approach to the identification of sequence-specific readers for epigenetic DNA modifications on cytosine”.

Columns and labels:
Experiment in all cases: DAPPL (digital affinity profiling via proximity ligation, sequencing); 10 mM Tris-HCl pH 7.5, 50 mM NaCl, 1 mM DTT, 4% glycerol, room temperature, 30 min; GST-TFs on glutathione beads, 16-mer random dsDNA library, 0.1% formaldehyde crosslink after washing; high values mean tight binding
Conditions in all cases: protein: recombinant; tags: N-terminal GST; dsDNA, one strand shown
FLI1 = target: T1, FLI1 (Homo sapiens, UniProt Q01543 1-452)
T1 sequence: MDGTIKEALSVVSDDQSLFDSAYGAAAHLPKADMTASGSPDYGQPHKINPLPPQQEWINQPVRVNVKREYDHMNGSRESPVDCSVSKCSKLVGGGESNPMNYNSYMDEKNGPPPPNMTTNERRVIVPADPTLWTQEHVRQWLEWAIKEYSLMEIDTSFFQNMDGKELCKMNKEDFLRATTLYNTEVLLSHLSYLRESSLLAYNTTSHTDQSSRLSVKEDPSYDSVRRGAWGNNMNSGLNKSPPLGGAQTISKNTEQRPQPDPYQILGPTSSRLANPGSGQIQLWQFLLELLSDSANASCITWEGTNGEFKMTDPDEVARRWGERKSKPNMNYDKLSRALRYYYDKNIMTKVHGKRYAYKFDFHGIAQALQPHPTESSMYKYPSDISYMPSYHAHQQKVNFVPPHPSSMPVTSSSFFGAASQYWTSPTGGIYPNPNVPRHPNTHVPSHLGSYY
How it was run: (§1)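 Binding signal is given per hexamer as its read frequency for a factor divided by its frequency in the tag-only sample. GST-fused human transcription factors were expressed in yeast, captured on glutathione beads, barcoded with DNA and pooled with that sample, then incubated with 200 nmole of a 16-mer random double-stranded DNA library in Tris/NaCl/DTT/glycerol buffer for 30 min at room temperature. The pools were then washed, crosslinked, proximity-ligated, amplified by PCR and sequenced on an Illumina NextSeq500.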

ELK1 = target: T2, ELK1 (Homo sapiens, UniProt P19419 1-428)
T2 sequence: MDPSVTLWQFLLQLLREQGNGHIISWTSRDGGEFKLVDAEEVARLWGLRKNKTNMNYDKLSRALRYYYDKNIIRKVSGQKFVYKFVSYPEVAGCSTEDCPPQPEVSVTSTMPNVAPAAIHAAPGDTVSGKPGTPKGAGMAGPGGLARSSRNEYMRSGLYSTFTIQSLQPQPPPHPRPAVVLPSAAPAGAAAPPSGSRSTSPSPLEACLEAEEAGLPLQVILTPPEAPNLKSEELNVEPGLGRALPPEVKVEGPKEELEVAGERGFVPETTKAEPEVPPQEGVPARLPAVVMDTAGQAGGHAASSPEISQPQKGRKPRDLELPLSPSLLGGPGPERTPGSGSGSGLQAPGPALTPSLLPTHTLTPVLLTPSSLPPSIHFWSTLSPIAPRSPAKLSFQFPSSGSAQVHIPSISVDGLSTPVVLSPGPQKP
How it was run: as §1

GABPA = target: T3, GABPA (Homo sapiens, UniProt Q06546 1-454)
T3 sequence: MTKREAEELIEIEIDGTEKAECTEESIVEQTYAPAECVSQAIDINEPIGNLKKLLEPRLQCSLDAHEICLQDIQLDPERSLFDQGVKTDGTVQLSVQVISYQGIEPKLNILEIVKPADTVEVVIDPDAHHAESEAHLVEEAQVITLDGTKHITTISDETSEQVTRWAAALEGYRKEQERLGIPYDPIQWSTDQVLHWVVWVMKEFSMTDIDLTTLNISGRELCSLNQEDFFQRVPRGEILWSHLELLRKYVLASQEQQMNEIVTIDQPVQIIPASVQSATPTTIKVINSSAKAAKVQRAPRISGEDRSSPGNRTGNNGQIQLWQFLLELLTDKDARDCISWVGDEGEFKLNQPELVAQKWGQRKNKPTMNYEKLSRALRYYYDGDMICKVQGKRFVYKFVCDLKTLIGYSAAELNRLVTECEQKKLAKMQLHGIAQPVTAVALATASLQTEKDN
How it was run: as §1

ERG = target: T4, ERG (Homo sapiens, UniProt P11308 1-479)
T4 sequence: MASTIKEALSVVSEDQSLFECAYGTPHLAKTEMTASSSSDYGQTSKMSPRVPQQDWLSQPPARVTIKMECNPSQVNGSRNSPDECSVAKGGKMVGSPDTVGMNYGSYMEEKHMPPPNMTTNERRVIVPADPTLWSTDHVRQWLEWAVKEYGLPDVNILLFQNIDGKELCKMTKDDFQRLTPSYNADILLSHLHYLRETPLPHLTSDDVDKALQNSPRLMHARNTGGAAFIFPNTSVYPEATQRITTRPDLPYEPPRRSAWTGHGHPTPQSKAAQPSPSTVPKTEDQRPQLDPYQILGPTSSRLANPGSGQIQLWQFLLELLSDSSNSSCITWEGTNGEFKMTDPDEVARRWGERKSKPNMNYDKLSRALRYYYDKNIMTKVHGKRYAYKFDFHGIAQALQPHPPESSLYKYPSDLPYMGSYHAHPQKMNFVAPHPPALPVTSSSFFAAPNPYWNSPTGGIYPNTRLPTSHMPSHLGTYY
How it was run: as §1

ELF1 = ELF1 (Homo sapiens, UniProt P32519 1-619)
ELF1, sequence (P32519 whole entry): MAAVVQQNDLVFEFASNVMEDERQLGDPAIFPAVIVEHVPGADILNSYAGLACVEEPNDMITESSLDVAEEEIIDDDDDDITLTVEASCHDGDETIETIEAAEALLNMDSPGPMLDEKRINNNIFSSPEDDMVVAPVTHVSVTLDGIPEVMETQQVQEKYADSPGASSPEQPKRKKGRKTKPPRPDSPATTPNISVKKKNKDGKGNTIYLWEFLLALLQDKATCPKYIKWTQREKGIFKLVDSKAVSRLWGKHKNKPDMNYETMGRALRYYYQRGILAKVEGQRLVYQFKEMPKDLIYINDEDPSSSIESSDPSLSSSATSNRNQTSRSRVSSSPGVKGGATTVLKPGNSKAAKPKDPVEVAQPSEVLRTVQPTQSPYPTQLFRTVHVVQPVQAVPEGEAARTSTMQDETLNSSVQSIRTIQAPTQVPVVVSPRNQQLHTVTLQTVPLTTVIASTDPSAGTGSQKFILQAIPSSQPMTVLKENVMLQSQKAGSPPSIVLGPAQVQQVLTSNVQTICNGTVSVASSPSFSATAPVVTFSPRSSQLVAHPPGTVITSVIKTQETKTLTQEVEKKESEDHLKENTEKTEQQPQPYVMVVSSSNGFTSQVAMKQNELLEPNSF
How it was run: as §1

EHF = target: T5, EHF (Homo sapiens, UniProt Q9NZC4 1-300)
T5 sequence: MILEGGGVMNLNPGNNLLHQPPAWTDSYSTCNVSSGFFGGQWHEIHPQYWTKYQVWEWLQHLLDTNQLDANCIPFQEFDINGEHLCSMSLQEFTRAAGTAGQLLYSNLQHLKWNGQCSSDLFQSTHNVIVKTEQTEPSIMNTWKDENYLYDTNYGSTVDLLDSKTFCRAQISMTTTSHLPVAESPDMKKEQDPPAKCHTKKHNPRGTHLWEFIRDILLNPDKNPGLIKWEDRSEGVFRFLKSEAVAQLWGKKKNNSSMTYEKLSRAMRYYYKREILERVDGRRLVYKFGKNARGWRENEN
How it was run: as §1

SPI1 = SPI1 (Homo sapiens, UniProt P17947 1-270)
How it was run: as §1

SPIB = SPIB (Homo sapiens, UniProt Q01892 1-262)
SPIB, sequence (Q01892 whole entry): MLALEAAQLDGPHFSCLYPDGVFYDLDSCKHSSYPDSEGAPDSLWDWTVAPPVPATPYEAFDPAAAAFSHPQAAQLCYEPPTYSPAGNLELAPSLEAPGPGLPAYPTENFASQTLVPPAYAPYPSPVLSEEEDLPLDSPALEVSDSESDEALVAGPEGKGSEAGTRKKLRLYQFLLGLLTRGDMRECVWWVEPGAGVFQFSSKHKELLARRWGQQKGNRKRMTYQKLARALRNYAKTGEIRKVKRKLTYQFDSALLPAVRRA
How it was run: as §1

ELK3 = target: T6, ELK3 (Homo sapiens, UniProt P41970 1-407)
T6 sequence: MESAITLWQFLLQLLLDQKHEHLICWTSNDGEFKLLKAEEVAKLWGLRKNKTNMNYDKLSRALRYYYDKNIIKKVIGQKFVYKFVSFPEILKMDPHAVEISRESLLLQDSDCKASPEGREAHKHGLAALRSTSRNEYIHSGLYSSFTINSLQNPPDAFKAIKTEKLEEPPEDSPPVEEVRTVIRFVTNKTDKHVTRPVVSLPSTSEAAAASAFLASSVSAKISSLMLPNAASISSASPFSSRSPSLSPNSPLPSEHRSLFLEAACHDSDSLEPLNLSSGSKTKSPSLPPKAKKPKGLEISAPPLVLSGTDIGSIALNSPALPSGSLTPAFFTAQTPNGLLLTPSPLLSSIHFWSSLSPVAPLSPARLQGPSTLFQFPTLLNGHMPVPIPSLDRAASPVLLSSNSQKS
How it was run: as §1

FEV = target: T7, FEV (Homo sapiens, UniProt Q99581 1-238)
T7 sequence: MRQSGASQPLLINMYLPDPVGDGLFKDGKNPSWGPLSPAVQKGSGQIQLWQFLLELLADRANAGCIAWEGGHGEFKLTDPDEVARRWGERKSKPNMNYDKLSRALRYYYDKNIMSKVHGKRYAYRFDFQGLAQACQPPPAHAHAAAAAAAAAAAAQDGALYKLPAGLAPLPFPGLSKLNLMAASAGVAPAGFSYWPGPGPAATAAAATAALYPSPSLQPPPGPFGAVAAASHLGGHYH
How it was run: as §1

ETV5 = ETV5 (Homo sapiens, UniProt P41161 1-510)
ETV5, sequence (P41161 whole entry): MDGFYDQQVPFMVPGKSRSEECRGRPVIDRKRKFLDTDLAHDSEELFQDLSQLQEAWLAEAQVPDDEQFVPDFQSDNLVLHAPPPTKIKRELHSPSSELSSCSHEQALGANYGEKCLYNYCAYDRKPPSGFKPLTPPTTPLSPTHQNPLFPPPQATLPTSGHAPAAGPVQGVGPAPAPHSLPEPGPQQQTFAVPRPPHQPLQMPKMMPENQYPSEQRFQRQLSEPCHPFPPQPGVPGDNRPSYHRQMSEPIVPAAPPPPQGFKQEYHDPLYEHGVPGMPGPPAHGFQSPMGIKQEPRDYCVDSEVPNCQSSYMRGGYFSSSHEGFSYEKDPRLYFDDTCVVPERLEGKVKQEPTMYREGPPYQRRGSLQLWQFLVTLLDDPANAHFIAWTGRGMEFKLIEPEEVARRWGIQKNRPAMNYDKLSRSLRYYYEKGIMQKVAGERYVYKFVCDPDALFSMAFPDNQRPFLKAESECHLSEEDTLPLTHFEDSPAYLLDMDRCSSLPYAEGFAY
How it was run: as §1

SPIC = target: T8, SPIC (Homo sapiens, UniProt Q8N5J4 1-248)
T8 sequence: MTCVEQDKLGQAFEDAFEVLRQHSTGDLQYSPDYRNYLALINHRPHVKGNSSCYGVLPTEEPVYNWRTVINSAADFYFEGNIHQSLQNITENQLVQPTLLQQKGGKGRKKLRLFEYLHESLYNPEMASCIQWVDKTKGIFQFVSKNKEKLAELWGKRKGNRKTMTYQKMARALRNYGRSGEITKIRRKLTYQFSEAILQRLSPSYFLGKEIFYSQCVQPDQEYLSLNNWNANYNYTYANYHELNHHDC
How it was run: as §1

ELF4 = ELF4 (Homo sapiens, UniProt Q99607 1-663)
ELF4, sequence (Q99607 whole entry): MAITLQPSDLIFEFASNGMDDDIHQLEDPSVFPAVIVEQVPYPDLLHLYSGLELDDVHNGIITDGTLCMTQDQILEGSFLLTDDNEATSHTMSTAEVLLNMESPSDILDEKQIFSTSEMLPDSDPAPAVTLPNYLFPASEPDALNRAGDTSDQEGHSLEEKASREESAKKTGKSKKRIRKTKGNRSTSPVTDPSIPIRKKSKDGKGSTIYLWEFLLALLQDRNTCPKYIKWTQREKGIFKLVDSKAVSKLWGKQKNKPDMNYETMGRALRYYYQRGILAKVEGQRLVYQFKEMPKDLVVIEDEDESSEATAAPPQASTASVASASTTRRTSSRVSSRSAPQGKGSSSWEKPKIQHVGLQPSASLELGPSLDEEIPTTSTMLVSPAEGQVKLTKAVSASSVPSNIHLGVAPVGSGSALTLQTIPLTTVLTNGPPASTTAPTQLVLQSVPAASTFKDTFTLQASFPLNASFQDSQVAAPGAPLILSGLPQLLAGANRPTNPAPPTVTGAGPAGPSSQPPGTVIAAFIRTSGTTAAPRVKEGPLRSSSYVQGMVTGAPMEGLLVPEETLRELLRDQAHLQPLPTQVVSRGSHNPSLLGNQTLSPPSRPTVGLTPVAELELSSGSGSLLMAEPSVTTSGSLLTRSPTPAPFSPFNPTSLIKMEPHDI
How it was run: as §1

ELK4 = target: T9, ELK4 (Homo sapiens, UniProt P28324-2 1-405)
T9 sequence: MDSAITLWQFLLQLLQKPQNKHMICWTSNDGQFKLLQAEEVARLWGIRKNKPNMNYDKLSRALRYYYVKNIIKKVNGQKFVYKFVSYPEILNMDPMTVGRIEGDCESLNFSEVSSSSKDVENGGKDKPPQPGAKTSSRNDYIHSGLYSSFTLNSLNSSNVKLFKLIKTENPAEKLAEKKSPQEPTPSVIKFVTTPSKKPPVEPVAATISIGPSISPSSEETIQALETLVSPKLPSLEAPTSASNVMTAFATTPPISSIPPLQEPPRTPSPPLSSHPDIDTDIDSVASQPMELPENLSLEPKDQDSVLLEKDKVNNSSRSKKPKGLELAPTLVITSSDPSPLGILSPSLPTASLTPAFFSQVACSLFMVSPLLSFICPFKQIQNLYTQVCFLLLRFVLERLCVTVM
How it was run: as §1

ETV2 = target: T10, ETV2 (Homo sapiens, UniProt O00321 1-342)
T10 sequence: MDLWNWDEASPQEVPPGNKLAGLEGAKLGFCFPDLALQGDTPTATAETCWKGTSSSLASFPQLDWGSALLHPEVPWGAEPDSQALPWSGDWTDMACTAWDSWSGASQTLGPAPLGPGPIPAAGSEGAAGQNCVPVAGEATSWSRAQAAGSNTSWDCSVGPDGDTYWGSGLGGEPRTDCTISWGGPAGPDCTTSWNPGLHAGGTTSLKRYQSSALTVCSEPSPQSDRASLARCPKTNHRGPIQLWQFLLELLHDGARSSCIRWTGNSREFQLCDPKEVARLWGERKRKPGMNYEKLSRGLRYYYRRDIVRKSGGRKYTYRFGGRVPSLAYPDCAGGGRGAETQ
How it was run: as §1

ELF3 = target: T11, ELF3 (Homo sapiens, UniProt P78545 1-371)
T11 sequence: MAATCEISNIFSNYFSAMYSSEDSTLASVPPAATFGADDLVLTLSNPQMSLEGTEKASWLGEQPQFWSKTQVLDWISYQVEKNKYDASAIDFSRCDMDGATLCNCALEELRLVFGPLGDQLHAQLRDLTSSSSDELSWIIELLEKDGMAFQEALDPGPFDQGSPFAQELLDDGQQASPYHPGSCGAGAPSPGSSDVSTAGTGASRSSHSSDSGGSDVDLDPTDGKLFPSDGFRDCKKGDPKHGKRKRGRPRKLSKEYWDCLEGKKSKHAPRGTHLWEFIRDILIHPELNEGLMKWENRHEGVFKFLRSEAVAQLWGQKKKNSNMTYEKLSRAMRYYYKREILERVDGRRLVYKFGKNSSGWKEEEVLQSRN
How it was run: as §1

ETV1 = ETV1 (Homo sapiens, UniProt P50549 1-477)
ETV1, sequence (P50549 whole entry): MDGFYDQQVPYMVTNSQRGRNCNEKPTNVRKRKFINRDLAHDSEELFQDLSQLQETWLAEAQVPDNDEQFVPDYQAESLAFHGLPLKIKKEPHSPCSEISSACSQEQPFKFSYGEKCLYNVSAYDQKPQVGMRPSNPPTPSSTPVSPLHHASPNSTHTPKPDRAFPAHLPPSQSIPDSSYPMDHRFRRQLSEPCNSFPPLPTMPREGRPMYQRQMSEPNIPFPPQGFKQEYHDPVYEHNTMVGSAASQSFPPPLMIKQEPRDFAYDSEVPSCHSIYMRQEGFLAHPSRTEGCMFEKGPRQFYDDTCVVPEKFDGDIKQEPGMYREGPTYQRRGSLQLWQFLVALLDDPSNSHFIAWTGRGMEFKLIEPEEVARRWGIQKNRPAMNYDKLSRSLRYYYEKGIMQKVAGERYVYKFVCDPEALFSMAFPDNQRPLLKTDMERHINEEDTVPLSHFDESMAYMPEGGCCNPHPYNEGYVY
How it was run: as §1

| Sequence | binding signal (FLI1) | binding signal (ELK1) | binding signal (GABPA) | binding signal (ERG) | binding signal (ELF1) | binding signal (EHF) | binding signal (SPI1) | binding signal (SPIB) | binding signal (ELK3) | binding signal (FEV) | binding signal (ETV5) | binding signal (SPIC) | binding signal (ELF4) | binding signal (ELK4) | binding signal (ETV2) | binding signal (ELF3) | binding signal (ETV1) |
| --- | --- | --- | --- | --- | --- | --- | --- | --- | --- | --- | --- | --- | --- | --- | --- | --- | --- |
| AGTACA | 1.13 fold enrichment (6-mer frequency, TF over GST control) | 1.16 fold enrichment (6-mer frequency, TF over GST control) | 1.12 fold enrichment (6-mer frequency, TF over GST control) | 1.19 fold enrichment (6-mer frequency, TF over GST control) | 1.08 fold enrichment (6-mer frequency, TF over GST control) | 1.13 fold enrichment (6-mer frequency, TF over GST control) | 1.17 fold enrichment (6-mer frequency, TF over GST control) | 1.07 fold enrichment (6-mer frequency, TF over GST control) | 1.31 fold enrichment (6-mer frequency, TF over GST control) | 1.13 fold enrichment (6-mer frequency, TF over GST control) | 1.13 fold enrichment (6-mer frequency, TF over GST control) | 1.07 fold enrichment (6-mer frequency, TF over GST control) | 1.19 fold enrichment (6-mer frequency, TF over GST control) | 1.07 fold enrichment (6-mer frequency, TF over GST control) | 1.01 fold enrichment (6-mer frequency, TF over GST control) | 1.13 fold enrichment (6-mer frequency, TF over GST control) | 1.11 fold enrichment (6-mer frequency, TF over GST control) |
| CATATC | 1.25 fold enrichment (6-mer frequency, TF over GST control) | 1.39 fold enrichment (6-mer frequency, TF over GST control) | 1.26 fold enrichment (6-mer frequency, TF over GST control) | 1.37 fold enrichment (6-mer frequency, TF over GST control) | 1.32 fold enrichment (6-mer frequency, TF over GST control) | 1.36 fold enrichment (6-mer frequency, TF over GST control) | 1.3 fold enrichment (6-mer frequency, TF over GST control) | 1.32 fold enrichment (6-mer frequency, TF over GST control) | 1.34 fold enrichment (6-mer frequency, TF over GST control) | 1.4 fold enrichment (6-mer frequency, TF over GST control) | 1.36 fold enrichment (6-mer frequency, TF over GST control) | 1.23 fold enrichment (6-mer frequency, TF over GST control) | 1.29 fold enrichment (6-mer frequency, TF over GST control) | 1.24 fold enrichment (6-mer frequency, TF over GST control) | 1.41 fold enrichment (6-mer frequency, TF over GST control) | 1.28 fold enrichment (6-mer frequency, TF over GST control) | 1.41 fold enrichment (6-mer frequency, TF over GST control) |
